# Several values for one entry are separate records, joined by “and”; a condition that tells them apart may be missing. Equal entries are not always repeated. Results filed as inconclusive are left out. Where a call stands in place of a potency, no number is given. A structure can be active in one record and inactive in another. Activity calls are given as the source filed them. Unless noted, the call rests on the fitted dose curve; in most records, active means well fitted curve in the direction sought with a large enough effect; inconclusive means small, poorly fitted or top-dose-only effect, or another doubt; inactive means no such curve, though single readings can be large; an effect the other way counts as inactive or inconclusive.
# How the values were obtained:
# [1] = system: Zika virus NS2B-NS3 protease (unlinked complex); assay: Primary screen GU Rhodamine qHTS for Zika virus inhibitors: Unlinked NS2B-NS3 protease assay (AID 1347159); further: nearly all actives have a fitted effect of over 60% in size; further: potency means the concentration at half of the fitted maximal effect
# Method in brief: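 Compounds, tested up to 114 microM, were incubated for 15 minutes with 25 nM unlinked NS2B-NS3 protease at pH 8.0. Cleavage of 1.5 microM Rhodamine110 substrate was then followed by fluorescence for 15 minutes.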
# [2] = system: Zika virus NS2B-NS3 protease (linked construct); assay: Primary screen NINDS Rhodamine qHTS for Zika virus inhibitors (AID 1347160); further: nearly all actives have a fitted effect of over 55% in size; further: potency means the concentration at half of the fitted maximal effect
# Method in brief: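 Percent inhibition, normalized to uninhibited and enzyme-free controls, is fitted to a 4-parameter Hill equation. Fluorescence change comes from a 15-min cleavage of 1.5 microM bis-peptide Rhodamine110 substrate by 25 nM linked NS2B-NS3 at room temperature.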
# [3] = biological target: Calcium and integrin-binding protein 1 (Homo sapiens) (UniProt Q99828); assay: Primary qHTS for Identification of Calcium Integrin Binding Protein 1 (CIB1) Competitor (AID 1508620);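 further: GST tagged CIB1 binding a fluorescein labelled alphaIIb integrin peptide tracer; top concentration of the series differs between compounds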
# Sequence of Calcium and integrin-binding protein 1 (Homo sapiens) (Q99828 whole entry, looked up): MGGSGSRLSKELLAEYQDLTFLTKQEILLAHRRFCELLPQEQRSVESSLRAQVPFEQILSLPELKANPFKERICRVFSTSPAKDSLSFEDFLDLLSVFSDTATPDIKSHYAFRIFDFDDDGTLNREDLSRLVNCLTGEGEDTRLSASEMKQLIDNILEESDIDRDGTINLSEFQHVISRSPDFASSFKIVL
# Method in brief: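 CIB1-GST (1 uM final) and compound incubated 15 min at room temperature before adding FITC-alphaIIb peptide tracer (100 nM final). Competition for binding read by fluorescence polarization (ex 480, em 540) after another 15 min at room temperature.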
# [4] = Primary qHTS for inhibitors of nuclear receptor binding SET domain protein 2 (NSD2) in an isogenic RCH-ACV NSD2 p.E1099K mutant (9B) (AID 1645876); further: nearly all actives have a fitted effect of over 70% in size; further: potency means the concentration at half of the fitted maximal effect
# [5] = Primary qHTS for inhibitors of nuclear receptor binding SET domain protein 2 (NSD2) in an RCH-ACV wild type WT cells (2C) (AID 1645877); further: potency means the concentration at half of the fitted maximal effect; nearly all actives have a fitted effect of over 70% in size
# [6] = biological target: Glutathione peroxidase 1 (Homo sapiens) (UniProt P07203); assay: Primary qHTS Assay for Inhibitors of Recombinant Selenoprotein Glutathione Peroxidase 1 (GPX1) (AID 1845191); further: nearly all actives have a fitted effect of over 65% in size
# Sequence of Glutathione peroxidase 1 (Homo sapiens) (P07203 whole entry, looked up): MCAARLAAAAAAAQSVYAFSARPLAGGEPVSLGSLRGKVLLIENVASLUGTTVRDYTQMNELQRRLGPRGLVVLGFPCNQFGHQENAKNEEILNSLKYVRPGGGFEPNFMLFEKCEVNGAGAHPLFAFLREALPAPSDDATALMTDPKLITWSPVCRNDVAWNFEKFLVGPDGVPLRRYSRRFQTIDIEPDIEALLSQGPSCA
# Method in brief: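 10 nM GPX1 + cpd, 30 min RT; start w/ 1 mM GSH, 0.5 mM cumene hydroperoxide, 0.5 mM NADPH, 100 nM GR, 0.01% BSA; buffer 50 mM Tris-HCl pH 7.5, 2 mM EDTA, 150 mM NaCl; Fl 340/450, 0 & 15 min.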
# [7] = biological target: Phospholipid hydroperoxide glutathione peroxidase GPX4 (Homo sapiens) (UniProt P36969); assay: Primary qHTS Assay for Inhibitors of Recombinant Selenoprotein Glutathione Peroxidase 4 (GPX4) (AID 1845192); conditions: outcome: dose series up to 50 µM unless noted; further: nearly all actives have a fitted effect of over 65% in size
# Sequence of Phospholipid hydroperoxide glutathione peroxidase GPX4 (Homo sapiens) (P36969 whole entry, looked up): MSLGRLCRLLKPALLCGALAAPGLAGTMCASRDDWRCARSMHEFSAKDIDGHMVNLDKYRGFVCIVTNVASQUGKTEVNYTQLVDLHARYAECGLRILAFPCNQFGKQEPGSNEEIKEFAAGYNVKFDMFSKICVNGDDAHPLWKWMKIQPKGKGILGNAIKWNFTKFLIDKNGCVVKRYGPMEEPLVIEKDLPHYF
# Method in brief: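 NADPH consumption, followed by fluorescence at 340/450 nm between 0 and 15 min, reports GPX4 activity via coupled glutathione reductase (100 nM). Enzyme 200 nM was pre-exposed to compound 30 min; 0.5 mM cumene hydroperoxide and 1 mM GSH served as substrates.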
# [8] = biological target: Luciferin 4-monooxygenase (Photinus pyralis) (UniProt P08659); assay: Primary firefly luciferase (FLuc) qHTS assay for identification of artifact compounds. (AID 1845220); further: nearly all actives have a fitted effect of over 60% in size
# Method in brief: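 Cell-free, 1536-well qHTS. Buffer pH 7.6 with 0.01% Tween-20 and 0.05% BSA; 10 uM D-luciferin, 10 uM ATP; 10 nM P. pyralis luciferase; luminescence after 5 min.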
# [9] = system: Nanoluciferase (engineered Oplophorus gracilirostris luciferase); assay: Primary Nanoluciferase (NLuc) qHTS assay for identification of artifact compounds. (AID 1845222)
# Method in brief: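 Compounds are pinned into diluted (1:55) conditioned medium of NLuc-expressing S16 cells and held 15 min at room temperature protected from light. Nano-Glo substrate follows, and luminescence is read 5 min later.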
# HeLa = assay: Primary qHTS to identify gynecologic anti-cancer compounds using libraries of approved drugs and bioactive compounds (AID 1345084); conditions: Gynecologic cancer cell panel viability, ATPlite luminescence, 48 h; series mostly up to 57.5 µM; further: nearly all actives have a fitted effect of over 55% in size; further: potency means the concentration at half of the fitted maximal effect
# Method in brief: (§1)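 ATP-based viability (ATPlite), 1,000 cells/well, 16 h pre-incubation, 48 h compound at 37 C, 5% CO2, 15 min RT before read.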
# Hek293T = assay: as above; conditions: Gynecologic cancer cell panel viability, ATPlite luminescence, 48 h, control line for the selectivity index; series mostly up to 57.5 µM
# Method in brief: as §1
# OV90 = assay: as above; conditions: Gynecologic cancer cell panel viability, ATPlite luminescence, 48 h; series mostly up to 57.5 µM
# Method in brief: as §1
# Tov-21-G = assay: as above; conditions: Gynecologic cancer cell panel viability, ATPlite luminescence, 48 h; series mostly up to 57.5 µM
# Method in brief: as §1
# Tov112D = assay: as above; conditions: Gynecologic cancer cell panel viability, ATPlite luminescence, 48 h; series mostly up to 57.5 µM
# Method in brief: as §1
# [10] = qHTS drug screen for cell cycle checkpoint inhibitors in PARPi-resistant BRCA-mutant ovarian cancer cell lines. (AID 1963452; calls by dose curve); conditions: PEO1/OlaR viability, CellTiter-Glo luminescence, 96 h, stronger effect = lower value
# Method in brief: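 PEO1, PEO4 and PEO1/OlaR ovarian cancer cells, 600 per well, exposed 96 h at 37C to a dilution series. Viability read by CellTiter-Glo luminescence, normalized to DMSO and empty wells; activity summarized as Z-AUC.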
# C33A = assay: Primary qHTS to identify gynecologic anti-cancer compounds using libraries of approved drugs and bioactive compounds (AID 1345084); conditions: Gynecologic cancer cell panel viability, ATPlite luminescence, 48 h; series mostly up to 57.5 µM; further: nearly all actives have a fitted effect of over 55% in size; further: potency means the concentration at half of the fitted maximal effect
# Method in brief: as §1
# CASKI = assay: as above; conditions: Gynecologic cancer cell panel viability, ATPlite luminescence, 48 h; series mostly up to 57.5 µM
# Method in brief: as §1
# JEG-3 = assay: as above; conditions: Gynecologic cancer cell panel viability, ATPlite luminescence, 48 h; series mostly up to 57.5 µM
# Method in brief: as §1
# HaCat = assay: Cytotoxic Profiling of Annotated Libraries Using Quantitative High-Throughput Screening (AID 1296008); conditions: Five cell lines viability, CellTiter-Glo ATP luminescence, 48-72 h; max response: stronger effect = lower value; further: nearly all actives have a fitted effect of over 60% in size; further: potency means the concentration at half of the fitted maximal effect
# Method in brief: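 Cytotoxicity was measured as CellTiter-Glo ATP luminescence, read after 10 min at room temperature. Compound treatment of the cells lasted 48 or 72 hr at 37 degrees Celsius in a qHTS format.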
# Es-2 = assay: Primary qHTS to identify gynecologic anti-cancer compounds using libraries of approved drugs and bioactive compounds (AID 1345084); conditions: Gynecologic cancer cell panel viability, ATPlite luminescence, 48 h; series mostly up to 57.5 µM; further: nearly all actives have a fitted effect of over 55% in size; further: potency means the concentration at half of the fitted maximal effect
# Method in brief: as §1
# [11] = measured here: PEO1 parental Z-AUC
compound,measurement,setting,value
CC1(C)CC[C@]2(C(=O)OC3OC(CO)C(O)C(O)C3O)CC[C@]3(C)C(=CCC4[C@@]5(C)CC[C@H](OC6OC(C(=O)O)C(O)C(O)C6O)C(CO)(CO)C5CC[C@]43C)[C@@H]2C1 (some centres not stated),Potency,[1],inactive
same,Potency,[2],inactive
same,outcome,[3],inactive
same,Potency,[4],0.869 µM (active)
same,Potency,[5],0.435 µM (active)
same,Potency,[6],inactive
same,Potency,[7],inactive
same,"activity change, negative = inhibition",[8],0.233% [at 11.6 µM] (inactive)
same,"activity, negative = inhibition",[9],-2.38% [at 11.6 µM] (inactive)
same,"activity change, negative = cytotoxicity",HeLa,-15.8% [at 11.6 µM] (inactive)
same,"activity change, negative = cytotoxicity",Hek293T,-26.5% [at 11.6 µM] (inactive)
same,"activity change, negative = cytotoxicity",OV90,-19.7% [at 11.6 µM] (inactive)
same,"activity change, negative = cytotoxicity",Tov-21-G,-29.8% [at 11.6 µM] (inactive)
same,"activity change, negative = cytotoxicity",Tov112D,-7.53% [at 11.6 µM] (inactive)
Cc1[nH]c(/C=C2\C(=O)Nc3ccc(F)cc32)c(C)c1C(=O)NC[C@H](O)CN1CCOCC1,Potency,[1],inactive
same,Potency,[2],inactive
same,outcome,[3],inactive
same,Potency,[4],6.49 µM (active) and 9.34 µM (active)
same,Potency,[7],inactive
same,Potency,[8],inactive
same,Z-AUC,[10],-1.33 (inactive)
same,Z-AUC,[10]; [11],0.846
same,Z-AUC,[10]; measured here: PEO4 Z-AUC,0.0211
same,Potency,C33A,inactive
same,Potency,CASKI,inactive
same,Potency,Hek293T,inactive
same,Potency,JEG-3,inactive
same,Potency,OV90,inactive
same,Potency,Tov112D,inactive
CC1(C)CC23[C@@H]4CC(=O)[C@@H]2COC(=O)[C@@H]3CC[C@H]41,Potency,[1],inactive
same,Potency,[2],inactive
same,outcome,[3],inactive
same,Potency,[4],12.9 µM (active)
same,Potency,[5],7.28 µM (active)
same,Potency,[7],inactive
same,Potency,[8],inactive
same,Potency,[9],inactive
same,max response,HaCat,-1.08% (inactive)
same,Potency,C33A,inactive
same,Potency,CASKI,inactive
same,Potency,Es-2,inactive
same,Potency,HeLa,inactive
same,Potency,JEG-3,inactive
same,Potency,OV90,inactive
same,Potency,Tov112D,inactive
COc1cc2ncnc(Oc3cccc(NC(=O)Nc4cc(C(C)(C)C(F)(F)F)on4)c3)c2cc1OC,Potency,[2],inactive
same,outcome,[3],inactive
same,Potency,[6],inactive
same,Potency,[7],inactive
same,Potency,[8],inactive
same,Potency,[9],inactive
same,Z-AUC,[10],0.198 (inactive)
same,Z-AUC,[10]; [11],0.387
same,Z-AUC,[10]; measured here: PEO4 Z-AUC,0.555
same,Potency,HaCat,5.17 µM (active)
same,Potency,C33A,inactive
same,Potency,CASKI,inactive
same,Potency,Es-2,inactive
same,Potency,HeLa,inactive
same,Potency,Hek293T,inactive
same,Potency,JEG-3,inactive
same,Potency,OV90,inactive
same,Potency,Tov-21-G,inactive
same,Potency,Tov112D,inactive
CC(=O)N1c2ccc(-c3ccc(C(=O)O)cc3)cc2C(Nc2ccc(Cl)cc2)CC1C (configuration not stated),Potency,[1],20 µM (active)
same,Potency,[2],8.91 µM (active)
same,outcome,[3],inactive
same,Potency,[4],0.0325 µM (active)
same,Potency,[5],0.0205 µM (active)
same,Potency,[7],inactive
same,Potency,[8],inactive
same,Potency,[9],inactive
same,Potency,C33A,inactive
same,Potency,Hek293T,inactive
same,Potency,Tov-21-G,2.24 µM (active)
CCCCn1c(-c2ccccc2)nc(-c2ccccc2)c1CN(Cc1ccc2c(c1)OCO2)Cc1ccc2c(c1)OCO2,Potency,[1],inactive
same,Potency,[2],inactive
same,outcome,[3],inactive
same,Potency,[5],18.3 µM (active)
same,Potency,[7],inactive
same,Potency,[8],inactive
same,Potency,[9],inactive
same,max response,HaCat,-27.1% (inactive)
same,Potency,C33A,inactive
same,Potency,Es-2,inactive
same,Potency,HeLa,inactive
same,Potency,Hek293T,inactive
same,Potency,JEG-3,inactive
same,Potency,OV90,inactive
same,Potency,Tov-21-G,inactive
same,Potency,Tov112D,inactive
CC(C)[C@@H](C)/C=C/[C@@H](C)[C@H]1CC[C@H]2C3=CC=C4C[C@@H](O)CC[C@]4(C)C3=CC[C@]12C,Potency,[2],inactive
same,outcome,[3],inactive
same,Potency,[6],inactive
same,Potency,[7],inactive
same,Potency,[8],inactive
same,Potency,[9],inactive
same,outcome,HaCat,inactive
same,Potency,C33A,inactive
same,Potency,CASKI,inactive
same,Potency,Es-2,inactive
same,Potency,HeLa,inactive
same,Potency,Hek293T,inactive
same,Potency,JEG-3,inactive
same,Potency,OV90,inactive
same,Potency,Tov-21-G,inactive
same,Potency,Tov112D,inactive
CC1OC2OC3C(OCC(O)C3O)OC(=O)C34CCC(C)(C)CC3C3=CCC5C6(C)CC(O)C(OC7OC(CO)C(O)C(O)C7OC7OCC(OC(=O)CC(C)(O)CC(=O)OC1C(OC1OCC(O)C(O)C1O)C2O)C(O)C7O)C(C)(CO)C6CCC5(C)C3(C)CC4O (configuration not stated),Potency,[2],inactive
same,outcome,[3],inactive
same,Potency,[4],2.52 µM (active)
same,Potency,[5],3.17 µM (active)
same,Potency,[7],inactive
same,Potency,[8],inactive
same,Potency,[9],inactive
same,Potency,JEG-3,inactive
same,Potency,OV90,10 µM (active)
Nc1ncnc2c1ncn2[C@@H]1O[C@H](CO)C[C@H]1O,Potency,[1],inactive
same,Potency,[2],inactive
same,outcome,[3],inactive
same,Potency,[4],10.3 µM (active) and inactive
same,Potency,[5],5.78 µM (active)
same,Potency,[6],inactive
same,Potency,[7],inactive
same,Potency,[9],inactive
same,max response,HaCat,-125% (inactive)
same,Potency,C33A,inactive
same,Potency,CASKI,inactive
same,Potency,JEG-3,inactive
same,Potency,OV90,inactive
same,Potency,Tov112D,inactive
O=C(NCc1ccc(Oc2ccccc2)cc1)c1nc(-c2cc(Br)c(O)c(Br)c2)no1,Potency,[1],2.82 µM (active)
same,Potency,[2],2.51 µM (active)
same,Potency,[6],inactive
same,Potency,[7],inactive
same,Potency,[8],inactive
same,Potency,[9],inactive
same,outcome,HaCat,inactive
same,Potency,C33A,inactive
same,Potency,CASKI,inactive
same,Potency,Es-2,inactive
same,Potency,HeLa,inactive
same,Potency,Hek293T,inactive
same,Potency,JEG-3,inactive
same,Potency,OV90,inactive
same,Potency,Tov-21-G,inactive
same,Potency,Tov112D,inactive
COc1cc2ncnc(Nc3ccc(Oc4ccccc4)cc3)c2cc1OC,Potency,[1],inactive
same,Potency,[2],inactive
same,Potency,[4],4.59 µM (active)
same,Potency,[8],inactive
same,Potency,[9],inactive
same,Potency,HaCat,7.31 µM (active)
same,Potency,C33A,inactive
same,Potency,JEG-3,inactive
same,Potency,OV90,inactive
Cc1ccc(C2(COC(=O)C(C)C)CO2)c(OC(=O)C(C)C)c1 (configuration not stated),Potency,[1],inactive
same,Potency,[2],inactive
same,outcome,[3],inactive
same,Potency,[6],inactive
same,Potency,[7],inactive
same,Potency,[8],inactive
same,Potency,[9],inactive
same,outcome,HaCat,inactive
same,Potency,C33A,inactive
same,Potency,CASKI,inactive
same,Potency,Es-2,inactive
same,Potency,HeLa,inactive
same,Potency,Hek293T,inactive
same,Potency,JEG-3,inactive
same,Potency,OV90,inactive
same,Potency,Tov-21-G,inactive
same,Potency,Tov112D,inactive

# Reference: PubChem BioAssay (NCATS)
